Inconclusive results are not listed. Calls of active or inactive are those of the source. How the source made its calls: active means hit-call score of the fitted dose curve at least 0.9, where 1 is the maximum; inconclusive means response in the unintended direction; inactive means score below 0.9.
What follows are compounds tested against Estrogen-related receptor gamma (Homo sapiens) (UniProt P62508) (assay: ATG_ERRg_TRANS: Attagene TRANS-FACTORIAL HepG2 Assay for human Estrogen-Related Receptor gamma (ERRg) (AID 2282977;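 further: hits increase reporter signal over DMSO so potencies reflect activators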)). Conditions: HepG2 Attagene TRANS reporter, ERRg transactivation.
Sequence of Estrogen-related receptor gamma (Homo sapiens) (P62508 whole entry, looked up): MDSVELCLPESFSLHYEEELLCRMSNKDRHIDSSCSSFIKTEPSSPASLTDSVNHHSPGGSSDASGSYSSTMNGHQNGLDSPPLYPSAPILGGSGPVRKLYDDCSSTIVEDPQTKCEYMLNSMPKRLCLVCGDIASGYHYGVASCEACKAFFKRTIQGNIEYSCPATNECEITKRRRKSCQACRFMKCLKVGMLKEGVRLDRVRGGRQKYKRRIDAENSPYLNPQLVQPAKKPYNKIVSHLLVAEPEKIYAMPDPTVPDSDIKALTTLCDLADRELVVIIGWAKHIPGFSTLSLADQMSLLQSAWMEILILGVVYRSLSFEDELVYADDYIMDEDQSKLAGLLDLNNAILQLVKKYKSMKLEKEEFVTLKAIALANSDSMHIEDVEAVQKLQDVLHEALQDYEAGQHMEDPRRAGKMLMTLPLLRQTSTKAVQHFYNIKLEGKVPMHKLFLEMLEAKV
Experimental: ATG_TRANS is a cell-based, multiplexed-readout assay that uses HepG2, a human liver cell line, with measurements taken at 24 hours after chemical dosing in a 24-well plate.ATG_ERRg_TRANS is one of 30 assay component(s) measured or calculated from the ATG_TRANS assay. It is designed to make measurements of mRNA induction, a form of inducible reporter, as detected with fluorescence intensity signals by Reverse transcription polymerase chain reaction (RT-PCR) and Capillary electrophoresis technology.Data from the assay component ATG_ERRg_TRANS was analyzed into 1 assay endpoint. This assay endpoint, ATG_ERRg_TRANS, was analyzed in the positive analysis fitting direction relative to DMSO as the negative control and baseline of activity. Using a type of inducible reporter, measures of mRNA for gain-of-signal activity can be used to understand the reporter gene at the transcription factor-level as they relate to the gene ESRRG. Furthermore, this assay endpoint can be referred to as a primary readout, because this assay has produced multiple assay endpoints where this one serves a reporter gene function. To generalize the intended target to other relatable targets, this assay endpoint is annotated to the nuclear receptor intended target family, where the subfamily is steroidal.
Human liver HepG2 cells are transiently transfected with multiple reporter transcription units (MRTUs) in 6-well plates using FuGene 6 reagent (Roche; 3 ml FuGene/1 mg DNA). The MRTU constructs are regulated by a cis-regulating element (promoter). […] A major difference between the CIS and TRANS system is that in CIS activities of endogenous TFs are measured, whereas the TRANS assay evaluates changes in activities of exogenous, chimeric NR-Gal4 proteins. […] At the end of 24 hour incubation, total RNA was isolated using TriZol reagent (Invitrogen). The isolated RNA is then reverse-transcribed using oligo(dT) primer and Mo-MLV reverse transcriptase (Invitrogen) with DNAse I (Ambion) treatment for 30 min. The one-tenth of the produced cDNA was amplified by PCR using Taq DNA polymerase (Invitrogen) and two reporter sequence-specific primers. The PCR products were fluorescently labeled by primer extension with 6-arboxyfluorescein (6-FAM) 5'-labeled reporter sequence-specific primer (2 min at 95 C, 20 s at 68 C and 10 min at 72 C) and these products were digested with 5U of HpaI (New England Biolabs) for 2h at 37 C. The fragments were purified using Qiaquick PCR columns (Qiagen), analyzed on an ABI 3130xL genetic analyzer (Applied Biosystems) with peak positions identified by using a set of X-rhodamine (ROX)-labeled MapMarker1000 molecular weight standards (BioVentures). The raw capillary electrophoresis data was processed using Attagraph software (Attagene).

outcome, inactive:
Cn1c(=O)c2c(ncn2C)n(C)c1=O
CCc1cc(SCc2sc(-c3ccc(C(F)(F)F)cc3)nc2CN2CCN(c3ccc(OC)cc3)CC2)ccc1OCC(=O)O
CNCc1ccc(NC(=O)c2c[nH]c3c2C(=O)CCC3)cc1
O=C(NS(=O)(=O)/C=C/c1ccccc1)c1ccc(F)cc1Cl
On1ccccc1=S
O=c1[nH]c2ccc(S(=O)CCN3CCC(Cc4ccc(F)cc4)CC3)cc2o1 (stereo not drawn)
O=C1CCCCCN1
COC(=O)c1c(Cl)c(Cl)c(C(=O)OC)c(Cl)c1Cl
Clc1nc(Cl)c(Cl)c(Cl)c1Cl
COc1ccc2sc(C(=O)Nc3nnn[nH]3)c(OC(C)C)c2c1
CN(C)c1ccc(Cc2ccc(N(C)C)cc2)cc1
O=C(O)c1cccc(N(Cc2cccnc2)c2ccc(OC(F)F)c(OC(F)F)c2)c1
CCOC(=O)COc1ccc2c(c1)CC(NCC(O)c1cccc(Cl)c1)CC2 (stereo not drawn)
CCOC(=O)c1ccc(C2CCC(NC[C@H](O)COc3ccc(O)c(NS(C)(=O)=O)c3)CC2)cc1 (stereo partly drawn)
COc1cccc(-c2ccc(/C=C\CN3CCCCCC3)cc2Cl)c1
Cc1[nH]cnc1C[C@H]1CCc2c(C)c3ccccc3n2C1=O
CCCCCCCCCCCCc1ccccc1
CC[C@H]1CC[C@H](NCc2cc3c(cc2OC)[C@H]2C[C@H]2C(=O)N3C)[C@H](c2ccccc2)N1

Reference: PubChem BioAssay (EPA / NIEHS)
